# Screening data deposited in PubChem BioAssay by several laboratories.
# This is a sample that favours compounds with a hit; in the whole collection about 1.6% have one here.
# GC-B act = GC-B (human) receptor activation; AID 1920062; activation, % at 10 µM; P20594; HEK293-GC-B cells, CNP EC30, cGMP TR-FRET; 0% at EC30 CNP, 100% saturating CNP; 0.11% of 370,000 active;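 active = activation at 10 µM reaching about 35% in either raw or pattern-adjusted values, limit read from the data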
# V-ATPase pHluor = alters yeast V-ATPase proton transport; S. cerevisiae, pHLuorin cytosolic pH fluorescence; AID 504577; 0.37% of 350,000 active; response, % at 10 µM; in the data active = response mostly above about 7.3%, no sharp cut-off; inactive = mostly below about 5.4%; also: actives read high
# PG9 binder = small molecules binding HIV-1 gp120 antibody PG9; AID 624416; 0.43% of 360,000 active; inhibition, % at 6.7 µM; TR-FRET gp120-PG9 antibody binding; in the data active = inhibition above about 8.5%
# GC-A act = GC-A (human) enzyme activation. P16066. HEK293 GC-A cells, cGMP TR-FRET, EC30 ANP; 0% at EC30 ANP, 100% saturating ANP. activation, % at 10 µM. 0.14% of 370,000 active; in the data active = activation above about 40%
# Rev-erbA mod = modulators of human Rev-erb alpha DNA binding; P20393; Rev-erbα–FITC-DNA binding, fluorescence polarization, 90 min; activity, % at 10 µM; 0.79% of 370,000 active;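 active = activity above about 14%, limit read from the data; passing the limit was not always enough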
# Target sequence (P20393 whole entry, looked up): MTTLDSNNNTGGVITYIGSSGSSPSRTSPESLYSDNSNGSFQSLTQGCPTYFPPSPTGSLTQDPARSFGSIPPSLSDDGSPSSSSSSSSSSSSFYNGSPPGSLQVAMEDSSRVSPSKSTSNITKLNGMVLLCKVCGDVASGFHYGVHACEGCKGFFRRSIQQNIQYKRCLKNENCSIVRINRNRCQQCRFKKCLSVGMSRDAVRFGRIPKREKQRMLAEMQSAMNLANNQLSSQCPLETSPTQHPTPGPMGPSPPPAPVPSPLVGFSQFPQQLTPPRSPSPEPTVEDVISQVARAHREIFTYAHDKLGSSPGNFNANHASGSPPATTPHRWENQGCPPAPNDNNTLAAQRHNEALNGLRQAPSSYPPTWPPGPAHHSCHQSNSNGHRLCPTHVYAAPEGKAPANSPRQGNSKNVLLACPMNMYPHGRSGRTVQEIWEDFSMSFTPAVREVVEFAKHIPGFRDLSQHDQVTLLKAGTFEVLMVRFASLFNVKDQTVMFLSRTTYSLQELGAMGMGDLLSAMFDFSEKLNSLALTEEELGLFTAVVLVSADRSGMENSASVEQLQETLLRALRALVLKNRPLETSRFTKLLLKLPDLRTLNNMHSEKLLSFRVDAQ
# Numbers stand for hits; - = inactive; . = no result shown.
SMILES,GC-B act,V-ATPase pHluor,PG9 binder,GC-A act,Rev-erbA mod
COC(=O)C(O)(NC(=O)c1ccncc1)C(F)(F)F (stereo unspecified),-,-,-,-,-
Cc1ccc(/C(O)=C2/C(=O)C(=O)N(c3ccccn3)C2c2ccc(F)cc2)cc1 (stereo unspecified),-,-,-,-,-
CC(CC(=O)c1ccc(F)cc1)N1CCN(c2ccccc2)CC1 (stereo unspecified),-,-,-,63.4,-
CCCc1nc(-c2cc3ccc(C)cc3[nH]c2=O)no1,-,-,-,-,-
Cc1cc(NC(C)c2ccccc2)n2ncc(-c3ccccc3)c2n1 (stereo unspecified),-,-,-,50,-
CCS(=O)(=O)Nc1ccc2c(c1)C(=O)N(C)[C@@H]1CC[C@H](CC(=O)NCCCN3CCOCC3)O[C@H]1CO2,-,.,.,-,-
COc1ccc(CNC(=O)Cc2c[nH]c3ccccc23)cc1OC,-,-,-,-,-
COP(=O)(O)C[C@@H]1CCc2cc(C)cc([C@H](CC(C)C)NC(=O)OCc3ccccc3)c2O1,-,.,.,-,-
O=C(C(=Cc1ccc(F)cc1)c1ccccc1)c1ccc(O)cc1,-,-,-,68,-
COc1cccc(Oc2cn[nH]c2-c2ccc(OC)cc2O)c1,-,-,-,-,-
COC(=O)C(O)(NC(=O)NC(C)=O)C(F)(F)F (stereo unspecified),-,14,-,-,-
C#CCOCCOCCOCCNc1nc(N2CCN(C(=O)[C@H]([C@@H](C)CC)n3cc(CCCCN)nn3)CC2)nc(N2CCN(C(=O)[C@H](C)n3cc(CCC(=O)O)nn3)CC2)n1,53,-,-,-,-
O=C(COC(=O)c1cccc(S(=O)(=O)N2CCCC2)c1)Nc1ccc(Cl)cc1,97,-,-,-,-
COc1ccc(C(C(=O)N(C)C2CCCC2)N(Cc2ccc(F)cc2)C(=O)c2cc(C)on2)cc1OC (stereo unspecified),-,.,.,-,-
COCOCCn1cc(CN2CCS(=O)(=O)N(Cc3ccc(-c4ccc(Cl)cc4)cc3)C(C)C2=O)nn1 (stereo unspecified),-,-,-,48.9,-
COc1ccc(Oc2c(-c3ccc(O)cc3O)n[nH]c2C)cc1,-,-,-,44,-
COc1ccc(-c2csc3ncnc(N4CCN(S(=O)(=O)c5ccc(C(C)=O)cc5)CC4)c23)cc1,-,17,-,-,-
O=C(CSc1nnc(-c2ccncc2)o1)Oc1ccccc1,-,-,-,-,-
Cn1c(=O)n(Cc2ccccc2)c(=O)c2c1nc(NCC1CCCO1)n2Cc1ccccc1 (stereo unspecified),56.6,-,-,48.9,-
O=c1ccc(N=Nc2ccccc2)ccc1O,-,44,-,-,-
COc1ccc2cc(C(=O)Nc3ccccc3)sc(=O)c2c1OC,-,-,-,-,-
O=C(Cc1ccc(F)cc1)Nc1ccccc1Sc1ccccc1,-,16,-,-,-
COc1cc(OC)cc(-c2c(Sc3ccccc3)c3cc(-c4cnc(N5CCOCC5)nc4)ccc3n2C)c1,-,.,-,-,-
CCCc1ccc(Oc2cn[nH]c2-c2ccc(O)c(C)c2O)cc1,-,-,-,46.6,-
CCOc1cc(N2CCOCC2)c(OCC)cc1NC(=O)Cn1[nH]c(=O)c2ccccc2c1=O,36,-,-,-,-
SMILES,GC-B act,V-ATPase pHluor,PG9 binder,GC-A act,Rev-erbA mod
COC(=O)[C@@]12CCCCC=C1N(CCc1ccc(Cl)cc1)C(=O)[C@H]2CC(=O)NCC1CCCCC1,-,.,.,-,-
O=C(Nc1ccc(Br)cc1)OC1CC2CC1[C@H]1CCCCN1[C@H]2Cc1ccccc1 (stereo partly specified),-,.,.,-,-
N#C/C(=C\c1ccc([N+](=O)[O-])o1)c1nc2ccccc2[nH]1,-,.,-,-,-
c1ccc(CNc2nc(-c3cccnc3)nc3ccccc23)cc1,-,-,-,-,-
Cc1ccc2nc(NC(=O)c3ccc(N4C(=O)CCC4=O)cc3)sc2c1,-,-,-,-,-
N#Cc1c(SCc2ccccc2)nc(N2CCOCC2)c2c1CCCC2,37,-,-,-,-
Cc1ccccc1NC(=O)c1cc2ccccc2o1,-,14,-,-,-
Cn1c(N)c(C(=O)Nc2cccc(Cl)c2)c(=O)n(C)c1=O,-,-,-,47,-
CCCCCCCCSC1=CC(=O)C(OC)=C(OC)C1=O,-,-,-,45,-
Cc1c(N=C2N=C(NC(=O)NC(C)(C)C)c3ccccc32)c(=O)n(-c2ccccc2)n1C,-,-,-,83.8,-
CCCC1CCC2(CCC(=O)N2CCSc2ccccc2)CC1 (stereo unspecified),-,.,.,-,-
COc1ccc(NC(=O)CC2C(=O)N(c3ccc(OC)cc3)C(=O)N2CCc2cccs2)cc1 (stereo unspecified),-,-,-,-,-
COc1cccc(Oc2cn[nH]c2-c2ccc(O)cc2O)c1,-,-,-,55,-
O=C1c2ccccc2C(Nc2ccc3c(c2)OCCO3)N1Cc1ccc2c(c1)OCO2 (stereo unspecified),-,-,-,-,-
COC(=O)C1CN(Cc2cn(Cc3ccc(OC)cc3)nn2)CCS(=O)(=O)N1Cc1ccc(F)cc1 (stereo unspecified),-,.,.,-,-
Cc1ccc2oc(=O)c3cnn(CC(=O)NCCc4ccsc4)c3c2c1,-,-,22,-,-
CCOc1ccccc1NC(=O)Cn1[nH]c(=O)c2ccccc2c1=O,.,-,.,.,.
CCOC(=O)C(C(=O)OCC)C(C(=O)OCC)N1CCOCC1 (stereo unspecified),-,12,-,-,-
Cc1c(-c2ccccc2Br)nc2ccccc2c1C(=O)O,-,-,-,-,-
COCCNC(=O)C1CCN(Cc2cccc(OCc3ccccc3)c2)CC1,-,13,-,-,-
N=C1C(c2nc3ccccc3s2)=C(O)CN1C1CCC(O)CC1 (stereo unspecified),-,.,-,-,-
COc1cccc(-c2nnc3sc(-c4ccc(Br)o4)nn23)c1,-,.,.,-,-
O=C(NC1CCN(C(=O)Nc2cccc(Cl)c2)CC1)C1CCCCC1,-,15,-,-,-
C[C@@H]1[C@@H](O)C[C@@]2(C[C@H](O)c3cc(F)ccc3O2)O[C@H]1c1ccccc1Cl,-,.,.,-,-
O=C1c2ccccc2C(Nc2ccccc2)N1Cc1ccc2c(c1)OCO2 (stereo unspecified),-,-,-,62,-
SMILES,GC-B act,V-ATPase pHluor,PG9 binder,GC-A act,Rev-erbA mod
CCOC(=O)[C@@]12CCCC3=C1N(CCC3)C(=O)[C@H]2CC(=O)NCc1ccc(C)o1,-,.,.,-,-
Cc1csc(NC(=O)CSc2nc(C)nc3c2c(=O)n(C)c(=O)n3C)n1,37,-,-,-,-
Cc1[nH]c(-c2ccco2)nc1C(=O)O,-,23,-,-,-
O=C(CSc1nnc(COc2ccccc2)n1Cc1ccco1)Nc1ccc(OCc2ccccc2)cc1,-,.,.,-,-
Cc1ccc(NC(=O)C2CCCN2S(=O)(=O)c2cccnc2)cc1C (stereo unspecified),-,.,.,-,-
O=c1/c(=C/c2ccc(O)cc2)sc2n1CCCN=2,-,-,-,-,-
